Compound activity as filed in PubChem BioAssay.
FLuc counter – inhibits or activates purified firefly luciferase, miR-21 counter-screen. P08659. purified FLuc, Km substrates, luminescence inhibition. Potency, µM (highest dose often 57.5 µM), for the others: at the top dose activity change, negative = inhibition, hits mostly inhibitors. 360,000 tested, 6.9% active. AID 588342;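 note: plate controls were vehicle for no effect and reference inhibitor for full effect; nearly all actives have a fitted effect of over 55% in size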
Target sequence (P08659 whole entry, looked up): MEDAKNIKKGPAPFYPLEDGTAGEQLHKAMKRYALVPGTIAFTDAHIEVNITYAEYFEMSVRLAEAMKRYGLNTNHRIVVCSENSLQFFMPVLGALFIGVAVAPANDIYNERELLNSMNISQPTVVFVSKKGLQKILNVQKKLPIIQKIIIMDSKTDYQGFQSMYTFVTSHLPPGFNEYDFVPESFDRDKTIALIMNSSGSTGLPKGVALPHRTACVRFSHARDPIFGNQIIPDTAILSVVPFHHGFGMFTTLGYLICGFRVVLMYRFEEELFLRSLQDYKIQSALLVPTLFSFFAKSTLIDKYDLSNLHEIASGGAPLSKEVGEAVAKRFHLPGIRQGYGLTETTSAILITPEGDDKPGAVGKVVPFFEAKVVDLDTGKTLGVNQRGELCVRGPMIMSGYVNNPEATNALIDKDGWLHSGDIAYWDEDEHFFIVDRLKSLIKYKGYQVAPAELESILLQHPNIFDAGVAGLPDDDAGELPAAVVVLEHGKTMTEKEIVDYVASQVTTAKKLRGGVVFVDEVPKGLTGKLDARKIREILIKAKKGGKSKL
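Biochemical qHTS of compounds, final roughly 60 µM downward over six points, against 10 nM purified firefly luciferase using Km concentrations of substrates (10 uM D-luciferin, 10 uM ATP) in Tris acetate pH 7.5 buffer; luminescence output.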
ELG1 genotox – inducers of genotoxicity in HEK293T ELG1-luciferase cells; 330,000 tested, 1.3% active; HEK293T ELG1-luciferase reporter, luminescence, 16 h; Potency, µM (top dose mostly 46 µM), for inactives: at the highest dose activity change, positive = activation, most hits filed as activators; note: % of control where 0% means no effect; nearly all actives have a fitted effect of over 60% in size
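Genotoxicity was scored as increased ELG1-luciferase reporter signal, measured by ONE-Glo luminescence (30 min, room temperature). Compound or vehicle exposure of the HEK293T reporter cells lasted 16 hr at 37°C.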
ELG1 repair inh – ELG1-dependent DNA repair inhibition. HEK293T ELG1-luciferase reporter, luminescence, 16 h; DNA damage induced by 5-fluorouridine. Potency, µM (highest dose often 46.1 µM), for inactives: at the highest dose activity change, negative = inhibition, usual class: inhibitors. 330,000 tested, 2.3% active; note: % is set by controls: 0 for no effect and ±100 for the full control effect; nearly all actives have a fitted effect of over 55% in size
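Overnight (16 hr) co-exposure of 2,000 cells/well to 5-fluorouridine and compound at 37 °C preceded detection. Luciferase was quantified via ONE-Glo luminescence; loss of signal denotes inhibition.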
SMN2 splice up – increases expression of the SMN2 splice variant; HEK293 SMN2-luciferase splicing reporter, luminescence, 30-36 h; Potency, µM (top dose mostly 46.1 µM), inactives show top-dose activity change, positive = activation, actives largely listed as activators; 210,000 tested, 2.8% active; note: % of control where 0% means no effect; nearly all actives have a fitted effect of over 55% in size
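HEK293 cells carry an SMN2 […]–luciferase reporter in which exon 7 inclusion puts luciferase in frame. Cells were plated 10-12 h before compound addition, then incubated 30-36 h at 37C. ONE-Glo luminescence was read; sodium butyrate at 4.5 mM final served as control.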
NPC1 prom act – activates the NPC1 promoter; Huh7 NPC1 promoter luciferase reporter, 24 h; Potency, µM (highest dose often 9.22 µM), inactives show at the highest dose activation, most hits filed as activators; 320,000 tested, 2.4% active; AID 485313; note: % of control where 0% means no effect; nearly all actives have a fitted effect of over 60% in size
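NPC1 promoter–luciferase Huh7 cells; 24 h compound; luminescence.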
Rab9 prom act – activators of Rab9 promoter. 320,000 tested, 2.8% active. AID 485297. Huh7 Rab9 promoter-luciferase reporter, luminescence, 24 h. Potency, µM (top dose mostly 9.22 µM), for the others: at the highest dose activation, negative = inhibition, hits mostly activators; note: % of control where 0% means no effect; nearly all actives have a fitted effect of over 60% in size
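Luciferase signal after 10 min detection reagent at ambient indicates Rab9 promoter upregulation; stably transfected Huh7 cells were treated 24 h with compound in DMSO at 37 °C, 5% CO2.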
Starred values were filed as active, the others as inactive; [ ] = remark or other dose. Sampled rows, rich in hits. Any-hit rate of the full collection: about 9.4%. Calls come from the whole dose curve; as a rule, active = well fitted curve in the direction sought with a large enough effect; inconclusive = small, poorly fitted or top-dose-only effect, or another doubt; inactive = no such curve, though single readings can be large; an effect the other way counts as inactive or inconclusive. Potency is the fitted concentration of half-maximal effect.

For CN(C)c1cccc(C(=O)OCC(=O)c2ccc[nH]2)c1 the results were FLuc counter 10.7µM*, ELG1 genotox inconclusive, ELG1 repair inh inconclusive, NPC1 prom act 3.16µM* and Rab9 prom act 1.41µM*.
COCC(C)Nc1ncnc2c1cnn2-c1cccc(Cl)c1 (centres undefined) was read as FLuc counter 13.5µM*.
Cc1cccc(/C=N/N2CCN(c3ccccc3)CC2)c1 was read as FLuc counter 7.57µM*, ELG1 genotox inconclusive, ELG1 repair inh inconclusive, SMN2 splice up 17.8µM*, NPC1 prom act inconclusive and Rab9 prom act inconclusive.
Screening COc1ccc(OC)c(-c2nnc3n2N=C(c2ccc(OC(F)F)c(OCC4CC4)c2)CS3)c1 returned ELG1 genotox -2.5% and ELG1 repair inh 11.6µM*.
COC(=O)C1=C(O)/C(=C\c2ccc(OCC(=O)Nc3ccccc3)cc2)N=C1C was read as FLuc counter 23.9µM*, ELG1 genotox 2.9%, ELG1 repair inh inconclusive, NPC1 prom act -2.0% and Rab9 prom act -2.0%.
`Cn1c(SCc2ccc(F)cc2)nc2ccc(C(=O)NCc3ccc(F)cc3)cc21` gave FLuc counter 2.4% and SMN2 splice up -4.6%.
Cc1ccc(NC(=O)N2CCN(Cc3ccc4c(c3)OCO4)CC2)cc1 was read as FLuc counter -6.8%, ELG1 genotox 1.6%, ELG1 repair inh -11.7%, SMN2 splice up -16.0%, NPC1 prom act 5.3% and Rab9 prom act -5.3%.
Screening CCOC(=O)c1cc(C)n(-c2ccccc2)c1C returned FLuc counter 15.1µM*, ELG1 genotox inconclusive, ELG1 repair inh inconclusive, NPC1 prom act -0.4% and Rab9 prom act 24.6%.
`CCn1c(CN2CCC(C)CC2)nc2cc(NC(=O)COc3ccc([N+](=O)[O-])cc3)ccc21` gave FLuc counter -1.6%.
CCc1ccc2c(CN3CCN(S(=O)(=O)c4cccs4)CC3)cc(=O)oc2c1 was read as FLuc counter 3.1%, ELG1 genotox -5.0%, ELG1 repair inh inconclusive, SMN2 splice up -39.5%, NPC1 prom act 0.7% and Rab9 prom act -0.4%.
Cc1ccc(Cn2nnc3c(=O)[nH]c(C4CCCN(C(=O)Nc5ccc(F)cc5)C4)nc32)cc1 (centres undefined) was read as FLuc counter 1.5%, ELG1 genotox -2.5%, ELG1 repair inh 16.4µM*, NPC1 prom act -0.3% and Rab9 prom act -17.6%.
For COc1cccc(C(=O)NCCC2=CCCCC2)c1OC the results were FLuc counter -9.5%[2.3 µM], ELG1 genotox inconclusive, ELG1 repair inh inconclusive, SMN2 splice up 12.6µM*, NPC1 prom act inconclusive and Rab9 prom act 3.98µM*.
Screening Cc1csc2nc(-c3cccc(NC(=O)c4ccccc4Cl)c3)cn12 returned FLuc counter 12µM*.
For COc1ccc(-n2c(SCc3ccccc3F)nc3c([nH]c4ccccc43)c2=O)cc1OC the results were FLuc counter 0.1%.
COCCCNC(=O)c1sc2nc(C)c(C(=O)Nc3ccc(C)cc3C)c(-c3ccccc3Cl)c2c1N was read as FLuc counter -19.0% and SMN2 splice up -11.6%.
For C[C@@]12C[C@H](O)C3[C@H](CCC4=CC(=O)CC[C@]43C)[C@H]1CC[C@@H]2c1csc(N)n1 (some centres undefined) the results were SMN2 splice up -3.2%[9.22 µM].
Screening CCCCC(CC)CNC(=O)CCCCCn1c(=O)[nH]c2ccsc2c1=O (centres undefined) returned FLuc counter -2.1% and SMN2 splice up 1.3%.
`Cc1ccc(CN2CC(C(=O)Nc3ccncc3)CC2=O)cc1` (centres undefined) gave FLuc counter -0.5%, ELG1 genotox -2.5%, ELG1 repair inh 0.0%, NPC1 prom act -0.8% and Rab9 prom act 14.9%.
